From PubChem BioAssay (EPA / NIEHS)
Activity calls are given as the source filed them. Rule for the calls: active = hit-call score of the fitted dose curve at least 0.9, where 1 is the maximum; inactive = score below 0.9.

Assays:
[1] = ATG_GLI_CIS: Attagene CIS-FACTORIAL HepG2 Assay for human Zinc Finger Protein GLI1 (AID 2282945); conditions: HepG2, Attagene cis-factorial reporter mRNA, GLI element; actives raise or lower the signal
Method in brief: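 Bidirectional curve fits relative to DMSO, using reporter mRNA levels from RT-PCR plus capillary electrophoresis. Cells were HepG2 transiently carrying cis-regulated reporter constructs, harvested 24 h after dosing.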

[2] = ATG_GRE_CIS: Attagene CIS-FACTORIAL HepG2 Assay for human Glucocorticoid Response Elements (GRE) (AID 2282947); conditions: HepG2 GRE cis-reporter, Attagene multiplex mRNA; actives raise or lower the signal
Method in brief: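 Multiplexed cis-reporter mRNA induction, HepG2, 24 h post-dose. RT-PCR, FAM-labelled, HpaI-digested amplicons by CE. Bidirectional fit vs DMSO.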

[3] = ATG_ISRE_CIS: Attagene CIS-FACTORIAL HepG2 Assay for human Interferon Regulatory Factor 1 (IRF1) binding to an Interferon-Stimulated Response Element (ISRE) (AID 2282948); conditions: HepG2 ISRE cis-reporter (Attagene), mRNA transcription readout; actives raise or lower the signal
Method in brief: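 Uses HepG2 liver cells transfected with cis-regulated reporters and measures mRNA 24 h post-dosing through RT-PCR, primer-extension labelling and capillary electrophoresis, with DMSO as negative control.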

[4] = ATG_M_32_CIS: Attagene CIS-FACTORIAL HepG2 Assay for M32 Transcription Factor (Internal Marker) (AID 2282949); conditions: HepG2 Attagene cis-factorial M32 reporter, mRNA; actives raise or lower the signal;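 note: background control marker of the multiplexed CIS panel rather than a real target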
Method in brief: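 Using DMSO as baseline, bidirectional curve fits were applied to reporter mRNA signals. These came from transiently transfected HepG2 cells exposed for 24 h, with RNA analysed by RT-PCR, FAM primer extension, HpaI digestion and CE.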

[5] = ATG_M_06_CIS: Attagene CIS-FACTORIAL HepG2 Assay for M06 Transcription Factor (Internal Marker) (AID 2282950); conditions: HepG2 Attagene CIS-FACTORIAL M06 internal marker reporter; actives raise or lower the signal
Method in brief: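 Cells (HepG2, transiently carrying cis-driven reporter units) receive chemical for 24 h before RNA isolation. Reporter cDNA is PCR-amplified, FAM-labelled by primer extension, HpaI-digested and sized on a capillary analyser.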

[6] = molecular target: Hypoxia-inducible factor 1-alpha (Homo sapiens) (UniProt Q16665); assay: ATG_HIF1a_CIS: Attagene CIS-FACTORIAL HepG2 Assay for human Hypoxia Inducible Factor 1 (HIF1A) (AID 2282951); conditions: HepG2 Attagene cis-factorial HIF1a reporter transcription; actives raise or lower the signal
Method in brief: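 Fluorescence intensity of capillary-separated, 6-FAM-labelled reporter amplicons gives mRNA induction in HepG2 cells carrying transfected cis-promoter reporter units; cells exposed 24 h, responses fitted up or down from DMSO.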

[7] = molecular target: Hepatocyte nuclear factor 6 (Homo sapiens) (UniProt Q9UBC0); assay: ATG_HNF6_CIS: Attagene CIS-FACTORIAL HepG2 Assay for human Hepatocyte Nuclear Factor 6 (HNF6) (AID 2282952); conditions: HepG2 Attagene cis-factorial HNF6 reporter transcription; actives raise or lower the signal
Method in brief: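 Twenty-four-hour chemical treatment of reporter-transfected HepG2 cells precedes RNA isolation, DNase-treated reverse transcription and PCR of reporter sequences. Labelled fragments are sized by capillary electrophoresis and fitted bidirectionally versus DMSO.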

[8] = molecular target: Heat shock factor protein 1 (Homo sapiens) (UniProt Q00613); assay: ATG_HSE_CIS: Attagene CIS-FACTORIAL HepG2 Assay for human Heat Shock Transcription Factor 1 (HSE) (AID 2282953); conditions: HepG2 HSE cis-reporter, Attagene RNA transcription; actives raise or lower the signal
Method in brief: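 Liver-derived HepG2 cells carry transiently introduced multiple reporter units governed by cis promoters. Reporter RNA measured 24 h post-dose through reverse transcription, PCR amplification, fluorescent labelling and capillary electrophoresis, normalised to DMSO.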

[9] = ATG_MRE_CIS: Attagene CIS-FACTORIAL HepG2 Assay for human Metal Responsive Element (MRE) (AID 2282954); conditions: HepG2 MRE cis-reporter transcription, Attagene multiplex; actives raise or lower the signal
Method in brief: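 Multiplexed cis-reporter assay in human HepG2 liver cells, 24 h incubation with test chemical. Reporter transcripts measured by RT-PCR and capillary electrophoresis; values from bidirectional curve fitting versus DMSO.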

[10] = molecular target: Paired box protein Pax-6 (Homo sapiens) (UniProt P26367); assay: ATG_Pax6_CIS: Attagene CIS-FACTORIAL HepG2 Assay for human Paired Box 6 (PAX6) (AID 2282956); conditions: HepG2 CIS-FACTORIAL PAX6 reporter transcription, RNA readout; actives raise or lower the signal
Method in brief: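 DMSO-referenced bidirectional fits of reporter mRNA fluorescence; HepG2 with transient cis-promoter MRTUs, 24 h post-dose, RT-PCR plus capillary electrophoresis detection.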

[11] = ATG_PXRE_CIS: Attagene CIS-FACTORIAL HepG2 Assay for human Pregnane X Receptor Element (PXRE) (AID 2282957); conditions: HepG2 Attagene CIS-FACTORIAL PXRE reporter, mRNA; actives raise or lower the signal
Method in brief: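 Bidirectional activity, baselined to DMSO, derived from reporter mRNA fluorescence (RT-PCR plus capillary electrophoresis) in HepG2 cells bearing cis-promoter reporter units, 24 h exposure.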

[12] = ATG_PPRE_CIS: Attagene CIS-FACTORIAL HepG2 Assay for human Peroxisome Proliferator-activated Response Element (PPRE) (AID 2282958); conditions: HepG2 PPRE cis-element reporter, Attagene transcription factor profiling; actives raise or lower the signal
Method in brief: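 In this cell-based multiplex, a PPRE cis element drives a reporter sequence in transiently transfected HepG2 cells. Following 24 h treatment, labeled cDNA amplicons are sized and quantified by capillary electrophoresis, with DMSO defining baseline.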

[13] = ATG_RORE_CIS: Attagene CIS-FACTORIAL HepG2 Assay for human RAR-related Orphan Receptor Element (RORE) (AID 2282959); conditions: HepG2 Attagene cis-factorial RORE reporter, mRNA; actives raise or lower the signal
Method in brief: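 Endogenous factor activity at a cis response element is read as reporter transcript levels in HepG2 cells, 24 h post-dose. Transcripts are quantified by RT-PCR with capillary electrophoresis, and data fitted in both directions against DMSO.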

[14] = ATG_Sox_CIS: Attagene CIS-FACTORIAL HepG2 Assay for human SRY-box transcription factor (SOX) (AID 2282960); conditions: HepG2 Attagene cis-factorial SOX reporter, mRNA; actives raise or lower the signal
Method in brief: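 Measures mRNA induction of a SOX1-associated reporter in HepG2 after 24 h dosing. Fluorescently labelled RT-PCR fragments are separated by capillary electrophoresis, and gain or loss relative to DMSO control is fitted.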

[15] = molecular target: Transcription factor Sp1 (Homo sapiens) (UniProt P08047); assay: ATG_Sp1_CIS: Attagene CIS-FACTORIAL HepG2 Assay for human Specificity Protein 1 (Sp1) (AID 2282961); conditions: HepG2 Sp1 cis-reporter transcription, actives raise or lower the signal
Method in brief: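 Cells: HepG2, transiently transfected with cis-regulated multiplexed reporters. Exposure: 24 h. Detection: reporter transcripts amplified, fluorescently labeled, restriction-digested and sized by capillary electrophoresis. Analysis: bidirectional fit relative to DMSO.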

[16] = ATG_SREBP_CIS: Attagene CIS-FACTORIAL HepG2 Assay for human Sterol Regulatory Element Binding (SREBP) (AID 2282962); conditions: HepG2 Attagene cis-factorial SREBP reporter, mRNA; actives raise or lower the signal
Method in brief: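 In this cis-format assay, HepG2 liver cells express reporters controlled by promoter elements responsive to native transcription factors. Exposure lasts 24 h; reporter mRNA fluorescence from capillary electrophoresis gives the signal, fitted bidirectionally against DMSO.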

[17] = molecular target: Signal transducer and activator of transcription 3 (Homo sapiens) (UniProt P40763); assay: ATG_STAT3_CIS: Attagene CIS-FACTORIAL HepG2 Assay for human Signal Transducer and Activator of Transcription 3 (STAT3) (AID 2282963); conditions: HepG2, Attagene cis-factorial STAT3 reporter transcription; actives raise or lower the signal
Method in brief: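 Cis-factorial format: endogenous transcription factors in HepG2 drive transfected reporter units. After 24 h treatment, reporter RNA was reverse-transcribed, amplified, FAM-labelled and HpaI-digested before CE analysis; activity scored in both directions against DMSO.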

[18] = ATG_TA_CIS: Attagene CIS-FACTORIAL HepG2 Assay for human TA Basal Promoter (AID 2282964); conditions: HepG2 Attagene CIS-factorial TA basal promoter reporter; actives raise or lower the signal
Method in brief: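 Background internal-marker endpoint from a 52-component HepG2 cis-reporter panel. Cells treated 24 h; reporter transcripts quantified via RT-PCR and CE fluorescence against DMSO baseline.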

[19] = ATG_PBREM_CIS: Attagene CIS-FACTORIAL HepG2 Assay for human Phenobarbital-responsive Enhancer Module (PBREM) (AID 2282955); conditions: HepG2 PBREM cis-reporter, Attagene multiplexed transcription; actives raise or lower the signal
Method in brief: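 Cells were transfected with cis-element reporter units and treated for 24 h, after which RNA was extracted and reporter transcripts measured by RT-PCR and capillary electrophoresis.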

Measured: AC50

Transcription factor Sp1 (Homo sapiens), sequence (P08047 whole entry, looked up): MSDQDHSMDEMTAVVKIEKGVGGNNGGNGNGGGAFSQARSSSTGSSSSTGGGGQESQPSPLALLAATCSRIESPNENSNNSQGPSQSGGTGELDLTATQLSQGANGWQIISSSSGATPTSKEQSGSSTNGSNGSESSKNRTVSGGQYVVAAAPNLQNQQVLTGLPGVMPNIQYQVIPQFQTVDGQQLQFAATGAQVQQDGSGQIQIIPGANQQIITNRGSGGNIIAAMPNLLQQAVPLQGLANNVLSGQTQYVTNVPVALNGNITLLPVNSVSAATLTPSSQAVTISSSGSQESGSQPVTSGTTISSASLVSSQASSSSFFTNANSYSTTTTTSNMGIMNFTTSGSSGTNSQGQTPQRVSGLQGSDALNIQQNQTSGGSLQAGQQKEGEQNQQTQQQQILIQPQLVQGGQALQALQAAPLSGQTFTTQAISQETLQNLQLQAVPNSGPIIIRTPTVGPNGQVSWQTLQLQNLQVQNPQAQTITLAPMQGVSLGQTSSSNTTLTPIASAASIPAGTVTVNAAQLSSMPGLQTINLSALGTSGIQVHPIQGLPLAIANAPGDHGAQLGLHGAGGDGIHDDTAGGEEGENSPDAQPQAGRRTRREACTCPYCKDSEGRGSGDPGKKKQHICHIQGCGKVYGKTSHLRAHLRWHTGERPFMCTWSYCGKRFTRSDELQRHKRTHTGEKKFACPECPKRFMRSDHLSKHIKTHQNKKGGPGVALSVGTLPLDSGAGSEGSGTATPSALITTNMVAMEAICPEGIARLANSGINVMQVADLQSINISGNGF
Hepatocyte nuclear factor 6 (Homo sapiens), sequence (Q9UBC0 whole entry, looked up, the tested form may be a part): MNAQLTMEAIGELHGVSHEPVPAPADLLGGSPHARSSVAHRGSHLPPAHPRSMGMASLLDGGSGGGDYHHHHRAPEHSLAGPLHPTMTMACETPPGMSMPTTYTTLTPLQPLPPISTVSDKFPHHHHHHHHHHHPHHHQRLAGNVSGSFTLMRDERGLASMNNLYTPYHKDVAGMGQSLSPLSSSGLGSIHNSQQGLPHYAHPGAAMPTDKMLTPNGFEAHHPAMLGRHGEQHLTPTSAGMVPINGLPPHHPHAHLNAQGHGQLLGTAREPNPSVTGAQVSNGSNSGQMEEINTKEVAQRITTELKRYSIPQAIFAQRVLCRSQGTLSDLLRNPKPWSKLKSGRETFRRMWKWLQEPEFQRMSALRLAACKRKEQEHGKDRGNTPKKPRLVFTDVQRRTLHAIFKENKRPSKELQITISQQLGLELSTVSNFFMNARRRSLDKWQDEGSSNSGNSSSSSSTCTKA
Hypoxia-inducible factor 1-alpha (Homo sapiens), sequence (Q16665 whole entry, looked up): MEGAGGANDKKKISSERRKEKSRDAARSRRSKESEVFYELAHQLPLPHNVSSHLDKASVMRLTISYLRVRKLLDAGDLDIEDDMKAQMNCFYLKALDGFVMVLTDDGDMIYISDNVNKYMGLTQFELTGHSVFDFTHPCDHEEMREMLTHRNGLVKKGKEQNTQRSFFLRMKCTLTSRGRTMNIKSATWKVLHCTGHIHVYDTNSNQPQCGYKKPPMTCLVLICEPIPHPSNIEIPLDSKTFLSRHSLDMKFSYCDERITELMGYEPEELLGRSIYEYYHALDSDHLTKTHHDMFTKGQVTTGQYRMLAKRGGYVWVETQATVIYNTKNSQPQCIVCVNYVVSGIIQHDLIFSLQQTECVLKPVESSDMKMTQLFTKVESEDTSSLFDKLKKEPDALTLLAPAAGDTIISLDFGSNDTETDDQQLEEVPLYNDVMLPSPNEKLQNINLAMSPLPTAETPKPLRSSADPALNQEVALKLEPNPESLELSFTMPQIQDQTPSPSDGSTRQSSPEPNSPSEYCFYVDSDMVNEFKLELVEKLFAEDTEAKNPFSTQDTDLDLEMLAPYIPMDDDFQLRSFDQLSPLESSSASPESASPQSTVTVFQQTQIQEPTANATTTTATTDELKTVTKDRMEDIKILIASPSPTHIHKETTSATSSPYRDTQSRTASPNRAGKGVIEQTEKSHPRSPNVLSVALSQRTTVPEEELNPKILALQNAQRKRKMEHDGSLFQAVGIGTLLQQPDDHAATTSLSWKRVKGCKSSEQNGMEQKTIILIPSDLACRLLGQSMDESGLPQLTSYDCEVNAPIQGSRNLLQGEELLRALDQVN
Paired box protein Pax-6 (Homo sapiens), sequence (P26367 whole entry, looked up): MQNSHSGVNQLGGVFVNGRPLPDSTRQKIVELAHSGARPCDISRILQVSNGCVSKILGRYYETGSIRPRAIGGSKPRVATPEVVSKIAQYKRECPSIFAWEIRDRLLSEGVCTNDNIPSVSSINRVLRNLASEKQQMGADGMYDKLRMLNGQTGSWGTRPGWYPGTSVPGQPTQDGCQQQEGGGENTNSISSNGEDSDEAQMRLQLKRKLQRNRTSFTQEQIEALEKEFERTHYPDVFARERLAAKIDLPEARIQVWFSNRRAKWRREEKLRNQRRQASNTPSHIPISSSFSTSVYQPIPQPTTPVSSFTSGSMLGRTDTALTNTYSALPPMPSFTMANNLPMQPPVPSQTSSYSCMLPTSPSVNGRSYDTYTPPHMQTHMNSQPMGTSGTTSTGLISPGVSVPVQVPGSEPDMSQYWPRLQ
Heat shock factor protein 1 (Homo sapiens), sequence (Q00613 whole entry, looked up): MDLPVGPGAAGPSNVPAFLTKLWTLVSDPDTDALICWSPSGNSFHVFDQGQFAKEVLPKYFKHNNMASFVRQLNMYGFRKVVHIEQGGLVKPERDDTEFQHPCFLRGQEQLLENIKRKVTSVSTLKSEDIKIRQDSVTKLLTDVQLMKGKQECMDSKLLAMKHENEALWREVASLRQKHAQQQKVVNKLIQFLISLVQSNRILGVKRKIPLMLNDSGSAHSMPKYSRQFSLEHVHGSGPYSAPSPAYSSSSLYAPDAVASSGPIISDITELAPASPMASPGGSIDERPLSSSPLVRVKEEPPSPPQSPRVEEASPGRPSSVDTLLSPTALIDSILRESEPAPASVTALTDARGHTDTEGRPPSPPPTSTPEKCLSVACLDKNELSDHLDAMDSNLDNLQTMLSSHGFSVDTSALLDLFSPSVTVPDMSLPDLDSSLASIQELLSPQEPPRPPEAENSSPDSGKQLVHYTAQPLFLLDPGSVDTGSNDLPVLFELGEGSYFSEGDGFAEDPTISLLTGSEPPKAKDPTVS
Signal transducer and activator of transcription 3 (Homo sapiens), sequence (P40763 whole entry, looked up): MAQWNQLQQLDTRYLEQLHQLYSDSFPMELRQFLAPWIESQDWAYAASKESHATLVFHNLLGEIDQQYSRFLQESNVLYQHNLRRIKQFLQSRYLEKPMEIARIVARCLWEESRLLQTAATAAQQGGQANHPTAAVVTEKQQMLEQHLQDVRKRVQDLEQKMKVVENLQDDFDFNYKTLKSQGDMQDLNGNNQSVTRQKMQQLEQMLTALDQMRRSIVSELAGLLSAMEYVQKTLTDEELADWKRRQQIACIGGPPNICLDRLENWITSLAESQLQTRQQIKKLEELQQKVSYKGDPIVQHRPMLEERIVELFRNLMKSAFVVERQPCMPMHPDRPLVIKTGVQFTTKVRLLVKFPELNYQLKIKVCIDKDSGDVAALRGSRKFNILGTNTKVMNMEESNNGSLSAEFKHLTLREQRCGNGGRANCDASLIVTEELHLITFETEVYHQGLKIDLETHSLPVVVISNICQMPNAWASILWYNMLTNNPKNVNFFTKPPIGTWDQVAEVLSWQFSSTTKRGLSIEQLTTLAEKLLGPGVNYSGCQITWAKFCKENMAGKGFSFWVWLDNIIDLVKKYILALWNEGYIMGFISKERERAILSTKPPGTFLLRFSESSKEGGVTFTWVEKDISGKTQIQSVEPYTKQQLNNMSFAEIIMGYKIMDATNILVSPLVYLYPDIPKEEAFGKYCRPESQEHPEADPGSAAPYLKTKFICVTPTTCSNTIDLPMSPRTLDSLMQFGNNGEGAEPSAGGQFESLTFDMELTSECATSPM

O=S1(=O)CC=CC1
not listed: [19]
inactive: all other assays above

CCCC1CCOC(C)S1 (stereo unspecified)
active: [11] 54 µM
not listed: [12] | [15] | [18] | [19]
inactive: all other assays above

c1ccc(Cc2ccccc2)cc1
not listed: [12] | [19]
inactive: all other assays above

CC(C)N(c1ccccc1)C(C)C
not listed: [9]
inactive: all other assays above

CC(C)(C)c1ccc(S)cc1
active: [11] 6.36 µM
not listed: [7]
inactive: all other assays above

CC(C)(C)c1cccc(O)c1
active: [11] 11.5 µM
not listed: [8] | [13] | [19]
inactive: all other assays above

C1COCO1
not listed: [7] | [13] | [15] | [17]
inactive: all other assays above

CCOC(=O)CC(C)C
not listed: [7] | [17]
inactive: all other assays above

CC(C)=CCCC(C)=CC(=O)O
active: [11] 29.8 µM
not listed: [12] | [17] | [19]
inactive: all other assays above

[Cu+]
active: [9] 1.09 µM
not listed: [12] | [13] | [18] | [19]
inactive: all other assays above

O=C(O)C1=NN(c2ccc(S(=O)(=O)O)cc2)C(=O)C1
active: [11] 45.8 µM
not listed: [15] | [19]
inactive: all other assays above

CC(O)CN (stereo unspecified)
not listed: [8] | [9] | [12] | [14] | [19]
inactive: all other assays above

Cc1cc(O)c2c(c1)C(=O)c1cc(O)cc(O)c1C2=O
active: [2] 18.5 µM | [3] 36.2 µM | [9] 18.9 µM | [19] 14.9 µM | [12] 12 µM | [15] 8.81 µM
not listed: [8] | [18]
inactive: all other assays above

CC(=O)CC(=O)N(C)C
not listed: [12] | [19]
inactive: all other assays above

CC(=O)CCc1ccc(O)cc1
not listed: [19]
inactive: all other assays above

CC(=O)CC(C)(C)C1CCCCC1
active: [11] 30.7 µM
not listed: [2]
inactive: all other assays above
